Screening results from PubChem.
SARS PLP yeast – qHTS of Yeast-based Assay for SARS-CoV PLP; S. cerevisiae expressing SARS-CoV PLpro, growth rescue; Potency, µM (series often up to 32.9 µM), hits mostly activators; hit rate 0.19% among 330,000; AID 485353, 2010; calls by dose curve; also: nearly all actives have a fitted effect of over 55% in size
Cycloheximide cs – Cycloheximide Counterscreen for Small Molecule Inhibitors of Shiga Toxin. cell reporter, cycloheximide protein synthesis inhibition counterscreen. max response, %. hit rate 12% among 300,000. AID 2314, 2010; in the data active = max response mostly above about 13%, no sharp cut-off; inactive = mostly below about 14%; also: read at 38.3 µM for the half of the compounds with a filed dose
Shiga inhibitor – A qHTS for Small Molecule Inhibitors of Shiga Toxin; Vero cells, Shiga toxin protein synthesis inhibition reporter; inhibition, % at 38.7 µM; hit rate 9.2% among 290,000; in the data active = inhibition mostly above about 28%, no sharp cut-off; inactive = mostly below about 43%
AMA1-RON2 inh – qHTS for Inhibitors of AMA1-RON; Towards Development of Antimalarial Drug Lead: Primary Screen. AlphaScreen AMA1-biotinylated RON2 peptide binding. Potency, µM (top dose mostly 58.2 µM), most hits filed as inhibitors. hit rate 0.2% among 360,000; also: nearly all actives have a fitted effect of over 45% in size
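AMA1 (3D7) with his tag at 25 nM final met compounds first, then biotinylated RON2 peptide at 25 nM; detection used donor plus acceptor beads, 10 µg/mL apiece, read by AlphaScreen after 30 min at room temperature.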
Pf growth 96h – Primary qHTS for delayed death inhibitors of the malarial parasite plastid, 96 hour incubation; P. falciparum luciferase reporter growth, 96 h; Potency, µM (top dose mostly 28.7 µM), usual class: inhibitors; hit rate 6.9% among 320,000; AID 504834, 2011
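Plates of compound plus infected erythrocytes (2% hematocrit, 0.05% parasitemia final) incubate 96 hours, 37 C, 5% CO2. Detection reagent added; reduced luminescence from the parasites' luciferase reporter flags inhibition.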
Pf growth 48h – Primary qHTS for delayed death inhibitors of the malarial parasite plastid, 48 hour incubation; hit rate 5.9% among 310,000; AID 504832, 2011; Potency, µM (series often up to 28.7 µM), most hits filed as inhibitors; P. falciparum luciferase growth in erythrocytes, 48 h
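Here the parasites carry a stable luciferase gene and grow inside erythrocytes in Albumax-based RPMI medium with compound for one erythrocytic cycle. Activity is scored as loss of luminescent signal.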
Each line names hits and unclear results; the compound was inactive in the other large screens. Shown are actives, neighbours in structure and some others; about 19% of the full set was active somewhere. Unless noted, calls follow the shape of the dose curve; as a rule, active = well fitted curve in the direction sought with a large enough effect; inconclusive = small, poorly fitted or top-dose-only effect, or another doubt; inactive = no such curve, though single readings can be large; an effect the other way counts as inactive or inconclusive.

O=C(Nc1ccccc1)Nc1cccc2cccnc12	Cycloheximide cs 35.8, Shiga inhibitor 122.0 (no result: Pf growth 96h)
CCCC(c1nnnn1CC(=O)OCC)N(Cc1cc2ccc(C)cc2[nH]c1=O)C1CCCC1 (centres undefined)	Pf growth 96h inconclusive
O=c1cc[nH]c2c(Cl)cccc12	Cycloheximide cs 20.7, Shiga inhibitor 40.7
CCSc1ncc(/C=N/Nc2ccc(Cl)cc2)n1C	Cycloheximide cs 77, Shiga inhibitor 112, AMA1-RON2 inh inconclusive, Pf growth 96h inconclusive, Pf growth 48h inconclusive
Cc1ccc(NC(=O)N(C2=NCC(C)S2)c2ccccc2)cc1 (centres undefined)	none (no result: SARS PLP yeast, Cycloheximide cs, Shiga inhibitor, Pf growth 96h, Pf growth 48h)
CCCCN(CC)CCCNC(=O)c1cc2c(=O)[nH]c3ccccc3c2s1	Pf growth 96h inconclusive, Pf growth 48h inconclusive
Cc1ccc(-c2nn(-c3ccccc3)cc2CSC(=N)N)cc1	Pf growth 96h 1.7µM, Pf growth 48h inconclusive
CCc1nc2c(OCC(=O)C(C)(C)C)cccn2c1N(C)C(=O)CC(C)C	none (no result: SARS PLP yeast, Cycloheximide cs, Shiga inhibitor, Pf growth 96h, Pf growth 48h)
Nc1ccc(C(=O)Oc2ccccc2)c(O)c1	none (no result: SARS PLP yeast, Cycloheximide cs, Shiga inhibitor, AMA1-RON2 inh)
COc1cc2ccccc2cc1C(=O)NNC(=O)c1ccccc1O	SARS PLP yeast inconclusive, Pf growth 96h inconclusive, Pf growth 48h inconclusive (no result: AMA1-RON2 inh)
CC1CN(c2nc3c(c(=O)n(Cc4ccc(Cl)cc4)c(=O)n3C)n2C)CC(C)O1 (centres undefined)	Pf growth 96h 2.3µM, Pf growth 48h 5.9µM
Oc1ccc(Br)cc1C1C=C(c2ccc3c(c2)OCO3)NC(c2c(F)cccc2Cl)N1 (centres undefined)	Cycloheximide cs 46, Shiga inhibitor 82 (no result: SARS PLP yeast, AMA1-RON2 inh, Pf growth 96h, Pf growth 48h)
O=C(OCc1ccccc1)c1ccc(NCc2cc(O)ccc2O)cc1	none (no result: SARS PLP yeast, Cycloheximide cs, Shiga inhibitor, Pf growth 96h, Pf growth 48h)
O=C(CCC1CCCC1)N[C@@H](Cc1ccc(O)cc1)C(=O)O	none
Cc1ccc(OCC(=O)N/N=C2\CC(=O)CC(C)(C)C2)c(Br)c1	Pf growth 96h 9.28µM
Cc1cc(C(=O)NNC(=O)c2ccc(Cl)cc2)c2ccccc2n1	none (no result: Cycloheximide cs, Shiga inhibitor)
COC(=O)c1sc(-c2cccs2)cc1N	Cycloheximide cs 39.8, Shiga inhibitor 47.2
CCOC(=O)c1ccc(NC(=O)CN(c2ccc(C)cc2)S(=O)(=O)c2c(C)nn(C)c2C)cc1	Pf growth 48h 10µM (no result: Pf growth 96h)
CC(C)C(C)NC(=O)COC(=O)c1cc(S(=O)(=O)N(C)C)ccc1N1CCCC1 (centres undefined)	Pf growth 48h inconclusive (no result: AMA1-RON2 inh)
CSc1cccc(NC(=O)c2ccccn2)c1	Cycloheximide cs 37.5, Shiga inhibitor 103.2 (no result: AMA1-RON2 inh)
O=[N+]([O-])c1ccccc1N/N=C1\CC2CC=CC12 (centres undefined)	Cycloheximide cs 30.7, Shiga inhibitor 108.3, AMA1-RON2 inh 20µM
Cc1coc2c(C)c3oc(=O)c(CCC(=O)N4C[C@H]5C[C@@H](C4)c4cccc(=O)n4C5)c(C)c3cc12	Pf growth 96h inconclusive, Pf growth 48h 3.3µM
O=C(NCc1ccccc1)C(c1ccco1)N(C(=O)c1ccccn1)c1ccccc1 (centres undefined)	none
CCC/C=N/NC(=O)c1cc(Br)ccc1O	none
CC(=O)c1ccc(NC(=S)NC(C)CCc2ccccc2)cc1 (centres undefined)	Pf growth 96h 9.28µM, Pf growth 48h inconclusive
COc1ccccc1/C=C/c1nc2ccc(OC(C)=O)cc2c(=O)o1	Pf growth 96h 1.7µM
COc1cc(NS(=O)(=O)c2ccc(Br)s2)cc(OC)c1	none
O=C(Nc1nccs1)c1cc(-c2ccccc2)nc2ccccc12	Pf growth 96h 3.29µM, Pf growth 48h 2.62µM
COc1ccc(N2CCN(S(=O)(=O)c3c(C)nc4sccn4c3=O)CC2)cc1	Pf growth 96h 4.1µM
O=C(Cc1ccccc1)Nc1nc2ccccc2[nH]1	Cycloheximide cs 26, Shiga inhibitor 79 (no result: Pf growth 96h)
COc1cc(/C=N/NC(=O)c2ccc(COc3cc(C)ccc3C(C)C)cc2)cc(OC)c1O	Cycloheximide cs 34, Shiga inhibitor 20, Pf growth 96h inconclusive, Pf growth 48h inconclusive
COc1ccccc1NC(=O)Nc1nnc(-c2ccco2)s1	none (no result: AMA1-RON2 inh)
CN1CCN(C(=O)Nc2ccc([N+](=O)[O-])cc2)CC1	none
CC1CCN(c2nncc3ccccc23)CC1	Pf growth 96h 6.6µM, Pf growth 48h inconclusive
O=C(NC1CCCCC1)C1CC(=O)N(c2cccc([N+](=O)[O-])c2)C1 (centres undefined)	none
CCc1ccc(NC(=O)CCNC(=O)Cn2ccc3ccccc3c2=O)cc1	Pf growth 96h inconclusive
Cc1sc(NC(=O)c2ccccc2)c(C(=O)c2ccccc2)c1C	Pf growth 96h 12µM
CSc1nccc(NC(=O)c2cccc(Br)c2)n1	Cycloheximide cs 23
CCOC(=O)N1CCN(Cc2nc(N)nc(Nc3ccc(Cl)cc3)n2)CC1	Cycloheximide cs 14, Pf growth 96h inconclusive
CCC1CCCCN1CCNC(=O)CCS(=O)(=O)c1ccc(Br)cc1 (centres undefined)	Pf growth 96h 3.29µM, Pf growth 48h inconclusive
O=C(NC1CCCC1)C(c1ccncc1)N(C(=O)c1csnn1)c1ccc(F)cc1 (centres undefined)	none
Cc1cc(NC(=O)C(C)SCC(=O)N(Cc2ccccc2)c2ccccc2)no1 (centres undefined)	Pf growth 48h inconclusive (no result: Cycloheximide cs, Shiga inhibitor)
COc1ccccc1C(c1nnnn1Cc1ccccc1)N1CCN(c2nc3ccccc3s2)CC1 (centres undefined)	Pf growth 48h 3.3µM
O=C(O)C1=C[C@@H](c2coc3ccccc3c2=O)C[C@@H](OCCCCO)O1	none
COc1ccccc1C(=O)NC(=S)N1CCc2ccccc21	none
COc1ccc(S(=O)(=O)N(C)C)cc1NC(=O)c1ccc(OCC2CCCO2)cc1 (centres undefined)	none (no result: SARS PLP yeast, Cycloheximide cs, Shiga inhibitor, Pf growth 96h, Pf growth 48h)
CC(=O)c1cccc(NC(=S)NC(=O)CC(C)(C)C)c1	Cycloheximide cs 20
O=S1(=O)[C@H]2C[C@@H]3C=C[C@]2(CN1Cc1ccc(C(F)(F)F)cc1)O3	Pf growth 96h inconclusive
CCn1c(COc2ccccc2C)nnc1SCC(=O)N1CCN(c2ccccc2)CC1	Pf growth 96h inconclusive, Pf growth 48h 10µM
Oc1cccc(-c2nc3ccccc3s2)c1	Cycloheximide cs 24, Shiga inhibitor 43
Cc1ccc(CNC(=O)C2CCCN2C(=O)Nc2ccc(F)cc2)cc1 (centres undefined)	none
Cc1ccc([C@@H]2CC(=O)[C@@H]3CN(S(=O)(=O)c4ccc(C)cc4)[C@H](c4ccc(Cl)cc4)C[C@@H]3N2S(=O)(=O)c2ccc(C)cc2)cc1	none (no result: SARS PLP yeast, Cycloheximide cs, Shiga inhibitor, Pf growth 96h, Pf growth 48h)
COc1ccc(CN(CCC(c2ccc(F)cc2)C2CCOC(C)(C)C2)C(=O)c2ccco2)cc1 (centres undefined)	Pf growth 96h inconclusive, Pf growth 48h 9.3µM
O=C(CCS(=O)(=O)c1ccc(Br)cc1)NCCc1ccccc1	none
COC(=O)C1(C(=O)OC)C[C@H](c2ccc(OC)cc2)N(Cc2ccccc2OC)[C@@H]1c1ccccc1	none (no result: SARS PLP yeast, Cycloheximide cs, Shiga inhibitor, Pf growth 96h, Pf growth 48h)
